High-throughput results (PubChem)
BoNT-A LC inh2: BoNT/A light chain protease inhibitors, primary screen, biochemical, flow cytometry, MLPCN library | actives 0.17% (n = 360,000) | inhibition, % at 10 µM | AID 588499, 2011 | multiplex microsphere protease substrate cleavage; note: plate controls were buffer without enzyme for full effect and enzyme alone for no effect
BoNT-F LC inh: BoNT/F light chain protease inhibitors, primary screen, biochemical, flow cytometry, MLPCN library; Multiplex microsphere protease cleavage assay; inhibition, % at 10 µM; Botulinum neurotoxin type F light chain protease (Clostridium botulinum); actives 0.22% (n = 360,000); in the data active = inhibition above about 35%, passing the limit was not always enough; inconclusive = no clear call, values can overlap the other calls; note: plate controls were buffer without enzyme for full effect and enzyme alone for no effect
Anthrax LF inh2: Bacillus anthracis LF protease inhibitors, primary screen, biochemical, multiplex microsphere, MLPCN library. actives 0.12% (n = 360,000). inhibition, % at 10 µM. Lethal factor (Bacillus anthracis), P15917. multiplex microsphere protease cleavage assay. AID 588501, 2011; note: plate controls were buffer without enzyme for full effect and enzyme alone for no effect
Autofluor counter: flagged as autofluorescent in microsphere protease counterscreen | fluorescence intensity (concentration not given with the values) | compound autofluorescence counterscreen, microsphere flow cytometry; hits give high values | actives 3.1% (n = 360,000); in the data active = fluorescence intensity above about 16000; inconclusive = no clear call, values can overlap the other calls
* = called active by the depositor; ? = inconclusive. The list is not random: actives were taken first. Their share in the collection is about 3.5%. Cut-off read from the data, not from the text of the source, unless noted: active = inhibition above about 30%; inconclusive = no clear call, values can overlap the other calls; inactive = below that.

SMILES | BoNT-A LC inh2 | BoNT-F LC inh | Anthrax LF inh2 | Autofluor counter
CCOc1ccc(C(CC(=O)O)NC(=O)C23CC4CC(CC(C4)C2)C3)cc1 (configuration not stated) | -5 | -7 | 0 | 21930*
CCN(CC)CCCNC(=O)Cn1nc(-c2ccccc2)ccc1=O | 1 | 0 | -2 | 20162*
O=C(Nc1ccc2oc(-c3ccccc3)nc2c1)c1cc(-n2cnnc2)ccc1Cl | 0 | -10 | -8 | 4432
CCOC(=O)N1CCN(c2ccccc2OC)CC1 | 0 | 2 | -9 | 4619
O=C(c1ccc(-c2ccc(Cl)cc2)o1)N1CCN(c2ccc([N+](=O)[O-])cc2Cl)CC1 | 5 | 0 | 2 | 21861*
Cc1cc(Nc2c(C)n(C)n(-c3ccccc3)c2=O)n2c(nc3ccccc32)c1C#N | 0 | 10 | 3 | 9784
Cn1nc(C(C)(C)C)cc1C(=O)NCc1ccc(N2CCCC2=O)cc1 | ? | 0 | -4 | 23561*
Cc1ccc(Sc2ccc(/C=N/O)cc2[N+](=O)[O-])cc1 | 0 | 2 | -3 | 2383
Cc1ccccc1OCCSc1nnc(-c2ccncc2)n1C | 9 | 11 | -18 | 19279*
COc1ccc(NC(=O)CSc2nc3ccccc3c3nc4ccccc4n23)cc1 | -1 | -17 | -1 | 2453
Cc1ccc(-c2nnn(CC(=O)N(CC(=O)NC(C)C)c3cnc4ccccc4c3)n2)o1 | 0 | 2 | -2 | 7183
CCCCn1c(CN(C)Cc2ccccc2)nc2c1c(=O)n(C)c(=O)n2C | 0 | -2 | -6 | 19708*
COc1cccc(C(=O)N(Cc2ccccc2)Cc2cc3cc4c(cc3[nH]c2=O)OCCO4)c1 | -2 | -2 | -6 | 20933*
CCOC(=O)c1nn(-c2ccc(C)cc2)c(=O)cc1OCC(=O)Nc1cccc(C)c1 | 10 | 43* | 0 | 4308
Cc1ccc(-c2nc3c(c(=O)c4ccccc4n3C)c(=O)n2-c2ccc(F)cc2)cc1 | ? | ? | -3 | 5145
O=C(NCCc1ccccc1Cl)c1ccc2nc3ccccc3c(=O)n2c1 | 3 | 10 | 7 | 3162
CCOc1ccc2nc(NC(=O)C3(C)CC3(Br)Br)sc2c1 (configuration not stated) | -2 | ? | 36* | 3937
Cn1ccc2c(-c3cccc(C=O)c3F)cc3c(c21)C1CCC3C1 (configuration not stated) | 19 | -67 | -24 | 3712
CCS(=O)(=O)c1ccc2oc(Nc3ccc(C(C)C)cc3)nc2c1 | 0 | -2 | 0 | 3016
COc1cccc(-c2cc(C(=O)Nc3cccnc3Cl)no2)c1 | 0 | -1 | 0 | 5786
Cc1cc(S(=O)(=O)Nc2cc(C)c(O)c(C)c2)c(C)s1 | -3 | -5 | -6 | 16803*
O=C(NCc1ccc2c(c1)OCO2)c1ccc(Cl)c(S(=O)(=O)N2CCOCC2)c1 | 1 | -2 | 0 | 23645*
CCOC(=O)c1c(C)[nH]c(C(=O)COC(=O)COc2ccccc2C)c1C | 0 | -3 | 0 | 2053
O=C(Nc1nc(-c2ccccc2)cs1)C1CCCO1 (configuration not stated) | ? | -18 | -2 | 9538
COc1ccc(CNCC(O)(c2ccccc2)c2ccc(Cl)cc2)cc1 (configuration not stated) | 0 | -14 | 2 | 9814
SMILES | BoNT-A LC inh2 | BoNT-F LC inh | Anthrax LF inh2 | Autofluor counter
CCc1nc2c(OCCC3CCCCC3)cccn2c1N(C)C(=O)c1ccc(C)cc1 | 0 | 0 | 1 | 3938
CC1CCC/C(=C\Nc2ccc3c(c2)OCO3)C1=O (configuration not stated) | 0 | -11 | -6 | 22454*
O=S(=O)(NCc1ccc2c(c1)OCO2)c1ccc2oc3ccccc3c2c1 | 0 | 2 | -1 | 16406*
CCc1nc2ccc(C(=O)NCCCN3CCCC3=O)cn2c1N(CC)CCOC | 0 | -3 | -1 | 3770
COc1ccc(S(=O)(=O)N(C)C[C@H]2Oc3c(cccc3N(C)C)C(=O)N([C@H](C)CO)C[C@@H]2C)cc1 | -1 | -15 | -10 | 4159
CCc1cccc(Oc2nn[nH]n2)c1 | -3 | -4 | 0 | 24949*
CCOC(=O)C1=CCN(S(=O)(=O)c2ccc(C)cc2)C1c1cccc(Br)c1 (configuration not stated) | -1 | -16 | -4 | 4553
CC1CCCCN1C(=O)CSc1nc2ccsc2c(=O)n1Cc1ccccn1 (configuration not stated) | -1 | -2 | 1 | 19850*
CC1(C)C2CC=C(CN3CCOCC3)C1C2 (configuration not stated) | 1 | 1 | -1 | 22704*
COc1cccc(-c2cc(C(=O)Nc3cccc(O)c3)no2)c1 | -3 | -5 | -2 | 24356*
Nc1c(C2=NCCO2)nnn1Cc1ccccc1 | -3 | -9 | -9 | 17624*
Clc1ccc(SCc2nc3ccccc3[nH]2)cc1 | ? | 1 | 0 | 21863*
CCCc1cc(=O)[nH]c(SCc2cc(Cl)ccc2OC(F)F)n1 | -5 | -8 | -2 | 24635*
CC(C)(C)c1ccc(-c2n[nH]c(=S)n2C2CCCC2)cc1 | ? | 0 | -4 | 22762*
O=C(Nc1ccc(O)cc1)c1cc(S(=O)(=O)N2CCCC2)ccc1Cl | 6 | 10 | 0 | 20180*
COc1ccc(OCc2cccc(C(=O)Nc3cc(C)on3)c2)cc1 | 1 | 2 | -1 | 22339*
O=C(O)C(=Cc1ccc([N+](=O)[O-])cc1)c1cccc(Cl)c1 | 0 | 4 | -10 | 4058
Cc1cc(O)ccc1-c1ccc2nncn2c1 | 0 | -5 | 0 | 3559
CCSc1ncnc2c1oc1ccccc12 | 7 | 10 | -15 | 16868*
O=C(c1ccc(-c2ccc([N+](=O)[O-])cc2)o1)N1CCCCC1 | 2 | -5 | 0 | 2824
Clc1ccc(CSc2nncn2-c2ccccn2)cc1 | 0 | -3 | 0 | 23849*
CCN(CC)S(=O)(=O)c1cc(NC(=O)CCn2[nH]c(=O)ccc2=O)ccc1C | 2 | 4 | 1 | 6378
CCOP(=O)(OCC)c1nc(-c2cccc3ccccc23)oc1NCc1ccccc1 | -5 | -9 | -5 | 17554*
NC(=O)c1cccc(Nc2nc(C(N)COCc3ccccc3)cs2)n1 (configuration not stated) | 0 | -12 | -6 | 2971
CCOC(=O)c1sc(NC(=O)CSc2nnc(-c3ccc(OC)cc3)n2CCOC)nc1C | 1 | -1 | -3 | 22333*
COCCNC(=O)C1(C)CCCN(Cc2cccc(OC(=O)c3ccccc3)c2)C1 (configuration not stated) | 0 | -3 | -3 | 3858
Cc1ccccc1-c1nnc(SCC(=O)Nc2cccc(C)c2C)o1 | ? | 5 | -3 | 19363*
CCOC(=O)CSc1nc(C)cc(C)n1 | 0 | -1 | 1 | 2533
NC(=O)C1(N2CCCCC2)CCN(Cc2ccc(F)cc2)CC1 | -5 | -2 | 1 | 21961*
